Experimental data taken from the supplement of paper PMC6555819.

What was measured:
Experiment in all cases: PBM binding z-score (relative to random genomic background probes); higher = stronger binding; sequences stand for … in GC…GCGATTGACAGCGTAGAATGAAGG
[1] = test system: RARb homodimer (NR concentration 270 nM)
Summary of the method: (§1)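 Custom Agilent 4×180K protein-binding microarrays carried double-stranded probes. Their 34-nt variable regions held direct-repeat seeds, single-nucleotide variants, half-site ablations and random human genomic background sequences. Arrays were incubated 1 h with ligand-free nuclear receptor dimers in PBS pH 7.4, 2% milk, 0.02% Triton X-100, 1 mM DTT, 0.2 mg/mL BSA and 0.4 mg/ml salmon testes DNA. Antibodies against each partner (one per run) detected binding, and scanned fluorescence was regression-normalized. Binding z-scores use random background probes as reference.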

[2] = test system: RARg:RXRa (NR concentration 270 nM, RXRa partner concentration 90 nM)
Summary of the method: as §1

[3] = test system: RARg homodimer (NR concentration 270 nM)
Summary of the method: as §1

[4] = test system: RXRa DBDmut IVT, anti-RXR (DBD mutation: RXRa K156A/R161A, NR concentration 90 nM)
Summary of the method: as §1

[5] = test system: RXRa homodimer (NR concentration 180 nM)
Summary of the method: as §1

[6] = test system: THRa:RXRa (NR concentration 90 nM, RXRa partner concentration 90 nM)
Summary of the method: as §1

[7] = test system: THRa homodimer (NR concentration 90 nM)
Summary of the method: as §1

[8] = test system: VDR:RXRa (NR concentration 270 nM, RXRa partner concentration 90 nM)
Summary of the method: as §1

[9] = test system: VDR homodimer (NR concentration 270 nM)
Summary of the method: as §1

| Sequence | PBM binding z-score [1] | PBM binding z-score [2] | PBM binding z-score [3] | PBM binding z-score [4] | PBM binding z-score [5] | PBM binding z-score [6] | PBM binding z-score [7] | PBM binding z-score [8] | PBM binding z-score [9] |
| --- | --- | --- | --- | --- | --- | --- | --- | --- | --- |
| TCATATAAGTAATACAGGTGAAAGTCGGCATCTA | 0.481 | 0.675 | 0.621 | 2.03 | 1.42 | 0.662 | 0.191 | 1.16 | 0.605 |
| CTCGAAAGGTCGTGCTCAAGTGAGTATACCAAAC | 2.33 | 4.27 | 3.66 | 2.31 | 4.62 | 2.31 | -0.0165 | 3.13 | 1.15 |
| ACCTCTAGGTAAGACTCAGTTCAGTGAAGAACGC | 0.0203 | -0.0549 | -0.0332 | 0.371 | -0.0186 | 0.243 | 0.088 | 0.00811 | 0.678 |
| TCTTGTAGATCAAAGGTTAAGATAGCCGAAGCCT | 1.61 | 2.19 | 1.11 | 0.675 | 3.56 | 1.38 | -0.548 | 1.49 | 0.153 |
| CGAACGATGGCATGAGTTGATAGCAAATGCCGAT | -0.482 | -0.189 | -0.00968 | 0.0712 | 0.135 | -0.2 | -0.806 |  | 0.233 |
| AGAACGAGGGCAATGAGTTGAGAGCACGGGTGGC | 1.1 | 0.994 | 1.58 | 1.93 | 0.838 | 1.1 | -0.211 | 4.33 | 2.08 |
| CATACAGGGTCAGCTAGGGCAGAGTAGGGACGGC | 3.44 | 4.4 | 4.87 | 1.33 | 4.24 | 3.69 | 0.984 | 4.55 | 2.1 |
| CGAACTAGGTTAAGGACAGTGAATCTCCGCACGC | 1.1 | 0.615 | 0.965 | 0.432 | 0.533 | 3.11 | 3.05 | -0.159 | -0.012 |
| TCTAGCAGGCCAGAGAGTCACTCAAGAGGTACGG | -0.56 | -0.0784 | -0.0814 | -0.229 | 0.33 | -0.304 | -1.31 |  | -0.865 |
| TTACCAAGGTGAGCTGAGGTCCTTGATCCAACTC | 0.469 | 0.18 | 0.227 | -0.639 | 0.399 | 3.79 | 0.733 | 0.464 | -0.397 |
| TCTTGTAGATCAAGGAGGTTAAGAAAGCCTGAGT | 0.594 | 0.234 | -0.0688 | 0.581 | 0.685 | 0.835 | -0.069 | 1.26 | 0.29 |
| CAAACTAGCTCACAGAGGTCAAAGTCCGTGCGTA | 4.34 | 5.3 | 4.81 | 1.5 | 6.31 | 3.53 | 1.27 | 5.02 | 3.71 |
| CGAACTAGGTCAAGGACAGTGTATCTCCGCACGC | 3.56 | 3.8 | 4.37 | 1.87 | 2.55 | 3.45 | 2.61 | 1.78 | 0.841 |
| TATACAGGGTCAAAGGCCGGAGTACGAATGTCGA | 3.45 | 5.49 | 4.9 | 2.94 | 6.66 | 3.34 | 0.872 |  | 3.02 |
| CAAACTAGGTCAAAGGTCAAAGGCGAGCCAACCA | 5.32 | 9.06 | 7.75 | 3.02 | 10.4 | 4.91 | 1.64 | 6.82 | 3 |
| CCGACTGGGGCATAAGGTCACCATAAGCCAGCCC | 4.32 | 4.86 | 4.18 | 0.204 | 4.29 | 4.08 | 4.71 | 3.15 | 1.77 |
| GCGACTGGCGCAAAGCAGGTTACCATAAGGTTGG | -0.0806 | -0.27 | -0.774 | -0.791 | -0.0574 | 0.636 | -0.543 | -0.716 | -0.861 |
| CCTAGCAGGCCAATCTGGGTCACACAAGGCTTGA | 2.53 | 1.61 | 1.82 | 0.0737 | 1.63 | 3.99 | 0.9 |  | 0.17 |
| CCGAGTAGGTTATGGGGCATTCGGGCAACGGTGA | 1.46 | 0.533 | 0.653 | -0.483 | 0.797 | 0.415 | 0.172 | -0.16 | -0.175 |
| ACTAGCAGGCCAAGTTTGGATCACTCAAACAAAG | -0.0539 | -0.0446 | 0.341 | -0.14 | -0.454 | -0.0937 | -0.67 | -0.621 | -0.0821 |
| CCTACTGGGCCATTCAGAGGTCTTTGATCATATG | 0.406 | 0.221 | 0.17 | -0.165 | -0.258 | 0.0585 | -0.237 | -0.301 | -0.313 |
| CCAGTCAGGTGAAAGGTAACTCAGTCTGGTACGC | 0.929 | 1.2 | 0.727 | 0.124 | 1.42 | 1.95 | 1.04 | 0.52 | -0.00335 |
| CCTTACGGGTCATTGACAGGTTATAGCATTTGGA | 3.04 | 5.75 | 3.8 | 2.9 | 5.07 | 2.91 | 0.494 |  | 1.67 |
| AATACAGGGTCATAGTAGGCCAGAGTACGCACAG | 3.26 | 4.92 | 4.13 | 3.36 | 5.63 | 4.23 | 1.41 |  | 3.6 |
